The values that follow come from PubChem BioAssay (NCATS).

SMILES strings stand for the structures. Values joined by “and” are separate entries in the source; they are usually repeats but may differ in a detail not shown here. Identical values can stand only once. Results filed as inconclusive are left out. Values without a mark were called inactive. Active and inactive are the calls of the source. Calls come from the whole dose curve; as a rule, active = well fitted activation curve with a large enough effect; inconclusive = small, poorly fitted or top-dose-only effect; inactive = no such curve, though single readings can be large or run the other way.
Potency is the fitted concentration of half-maximal effect.

Sequence of Cellular tumor antigen p53 (Homo sapiens) (P04637 whole entry, looked up): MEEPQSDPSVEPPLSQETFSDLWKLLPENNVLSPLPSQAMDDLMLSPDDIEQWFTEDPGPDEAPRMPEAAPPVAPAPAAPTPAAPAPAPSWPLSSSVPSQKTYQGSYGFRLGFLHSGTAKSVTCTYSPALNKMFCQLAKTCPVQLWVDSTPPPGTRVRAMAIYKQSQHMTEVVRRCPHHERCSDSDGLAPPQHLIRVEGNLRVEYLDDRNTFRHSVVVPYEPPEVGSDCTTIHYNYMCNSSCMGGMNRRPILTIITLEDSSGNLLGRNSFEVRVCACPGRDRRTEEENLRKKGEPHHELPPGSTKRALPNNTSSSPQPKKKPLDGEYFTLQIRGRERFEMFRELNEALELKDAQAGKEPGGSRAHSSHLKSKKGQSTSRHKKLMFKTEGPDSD

In this assay the target is Cellular tumor antigen p53 (Homo sapiens) (UniProt P04637). Description: Primary qHTS for small molecule compounds that upregulate eGFP-tagged delta133p53alpha (in N-terminal) cells. (AID 2060322).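 For activation: series mostly up to about 56 µM; 0% = DMSO vehicle and 100% = reference activator.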 Note: nearly all actives have a fitted effect of over 75% in size. To be noted: NCI-H358 eGFP-delta133p53alpha fluorescence, 24 h; activation: stronger effect = higher value. Summed up:
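NCI-H358 cells pre-induced 24 h with 10 ng/ml doxycycline to express N-terminal eGFP-delta133p53alpha, then dosed 24 h at 37C without doxycycline; fixed, Hoechst-stained, GFP intensity by laser scanning cytometry, normalized to DMSO (0%) and 57.5 uM 5-azacytidine (100%).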
For `O=S1(=O)c2cccc3cccc(c23)N1CCCN1CCN(c2ccc(F)cc2)CC1`, the activation was 8.47%.

`CC(=O)O[C@@H]1CC2C3CCc4cc(OC(=O)c5ccccc5)ccc4C3CCC2(C)[C@H]1OC(C)=O` (stereo partly drawn): the activation was 6.21%.

With `O=C(O)[C@H](O)c1ccccc1`, the activation is -6.21%.

Regarding `CCCOC(=O)c1ccc(N)cc1`, the activation is 0%.

For the molecule `CCCCOc1cc(C(=O)NCCN(CC)CC)c2ccccc2n1`, the activation was 0%.

As to `CCOC(=O)c1ccccc1O`, the activation was -2.51%.

For `CCN(C(=O)CO)[C@H]1CN(C(=Nc2cccc(OC(F)F)c2)NC#N)N=C1c1ccc(Cl)c(Cl)c1`, the activation was 19%.

For `CN=C(N)NC(=O)Nc1c(C)cccc1C`, the activation was 5.86%.

Take `CCC[C@H](N[C@@H](C)C(=O)N1[C@H](C(=O)O)C[C@@H]2CCCC[C@@H]21)C(=O)OCC`: the activation was -15.3%.

Turning to `Cc1ncc([N+](=O)[O-])n1C`, the activation is -0.565%.

With `CNC(=O)c1ccccc1Sc1ccc2c(C=Cc3ccccn3)n[nH]c2c1`, the activation is -28.7%.

`COc1ccc(C=CC(=O)Nc2ccccc2C(=O)O)cc1OC`: the activation is 5.12%.

Turning to `CCCCCCCCCCCCCCCC(=O)OC(C)C`, the activation is -15.3%.

As for `NC(=O)NC1N=C([O][Al])NC1=O` (stereo not drawn), the activation was 8.47%.

Consider `CCCc1c(OCCCCc2nn[nH]n2)ccc(C(C)=O)c1O`, for which the activation was -2.82%.

As for `CC[C@]1(O)C[C@@H]2CN(CCc3c([nH]c4ccccc34)[C@@](C(=O)OC)(c3cc4c(cc3OC)N(C=O)[C@@H]3C45CCN4CC=C[C@](CC)([C@H]45)[C@@H](OC(C)=O)[C@]3(O)C(=O)OC)C2)C1` (stereo partly drawn), the activation was -1.44%.

Regarding `Nc1ncn([C@@H]2O[C@H](CO)[C@@H](O)[C@@H]2O)c(=O)n1`, the activation was 26.1%.

Regarding `CCC(C=C[C@@H]1OC(=O)C=C[C@H]1C)=C[C@H](C)CC=CC(C)=C[C@@H](C)C(=O)[C@@H](C)[C@H](O)[C@@H](C)CC(C)=CC(=O)O`, the Potency is 0.287 µM (active).

As for `CO[C@@H]1[C@@H](OC)[C@H](C)[C@@](O)(CC(=O)O)O[C@H]1[C@H](C)[C@H]1O[C@@]2(CC[C@@](C)([C@H]3CC[C@@](C)([C@@H]4O[C@@H]([C@H]5O[C@](C)(O)[C@H](C)C[C@@H]5C)C[C@@H]4OC4C[C@H](OC)[C@@H](OC)[C@H](C)O4)O3)O2)C[C@H](O)[C@H]1C` (stereo partly drawn), the Potency was 8.71 µM (active).

`COC(=O)c1ccccc1C(=O)c1ccc(OCCN2CCCCC2)cc1`: the activation was -14.1%.

Consider `CN1CC(=O)NC1=N`, for which the activation was -5.08%.

As to `Nc1ccc(S(=O)(=O)Nc2ccccn2)cc1`, the activation is -36.8% and 13.3%.

For the molecule `NC(=O)Cc1cccc(C(=O)c2ccccc2)c1N`, the activation is 9.6%.

`COc1ccc(CCC(C)=O)cc1`: the activation was -5.86%.

Consider `Cc1nc(N)nc(N)c1-c1ccc(Cl)c(Cl)c1`, for which the activation was 2.82%.

For `CC(=O)Oc1cccc(O)c1`, the activation is 18.6%.

For the molecule `COc1ccc2nc(NC(=O)Nc3ccccc3)sc2c1`, the activation was -19.8%.

For `O=C(NNC(=O)c1ccc(CNS(=O)(=O)c2ccc(F)c(Cl)c2)cc1)c1ccccc1`, the activation is 15.5%.
